# This is part of a sample that, as a whole, favours compounds with a hit. Of some 83,000 tested, about 20% had one in any assay.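 Negative percent growth values reflect cell death: -40 means 40% of the cells present at the start died, and -100 means all died.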 Unmarked numbers belong to inactive results. Activity calls are given as the source filed them.
# System: U251 CNS
# Assay: NCI-60 one-dose screen, 48 h (100 = growth as untreated, 0 = no growth, -100 = all killed)
# Settings: 10 µM
# Description: Growth inhibition of the U251 human tumor cell line is measured as a screen for anti-cancer activity. Cells are grown in 96 well plates and exposed to the test compound for 48 hours. Compounds are tested at a single concentration, which is 10^-5 M for most compounds. The reported endpoint is percent growth (GI% or GIPRCNT), where numbers from 0 - 100% represent growth inhibition, and numbers from -100% - 0 represent cell death. For example, a value of 40 represents 60% growth inhibition. A value of 0 means no net growth occurred over the course of the experiment. A value of -40 indicates 40% of cells at the beginning of the experiment died by the end of the experiment. A value of -100 means all cells are dead at the end of the experiment.
# NCI-60 Human Tumor Cell Lines Screen was performed using the standard one-dose NCI protocol, which is described in more detail at https://dtp.cancer.gov/discovery_development/nci-60/default.htm.
# Compounds with GIPRCNT values below 10 were considered active. Activity score was based on GIPRCNT using the following formula: […]
# Score is 0 for GIPRCNT values of 100 or above, 50 for GIPRCNT values of 0, and 100 for GIPRCNT values of -100.
row,Compound,growth
1,CC(=O)c1ccc(NCn2nc(-c3ccc(Cl)cc3)oc2=S)cc1,96.1%
2,CCOC(=O)c1ccc(NC(=O)Nc2nncs2)cc1,17.3%
3,CC(C)c1[nH]nc2c(NCc3ccc(-c4ccccn4)cc3)nc(SCCN)nc12,5.64% (active)
4,CCN(CC)CCOC(=O)c1ccc(NC(=O)Nc2cccc(Cl)c2)cc1,96.5%
5,CCc1ccc(-c2nnc(COc3ccc(-c4nc5cc(Cl)c(Cl)cc5[nH]4)cc3OC)o2)cc1,29.1%
6,Cc1ccc2oc(=O)cc(/C(=C3/C=CC=N3)c3ccc[nH]3)c2c1,-17.2% (active)
7,CCOC(=O)CNC(=O)Nc1ccc(Oc2ccc(NC(=O)NCC(=O)OCC)cc2)cc1,93.8%
8,COc1cc(C2C=C(c3ccc(Cl)c(Cl)c3)N=C3SC(C)=CN32)cc(OC)c1OC (stereo not given),51.2%
9,Cc1cc(=O)oc2cc(OCc3cn(CC(O)CO)nn3)ccc12 (stereo not given),100%
10,C#CCNCCCN1C(=O)c2ccc3c4c(ccc(c24)C1=O)C(=O)N(CCCNCC#C)C3=O,-76.6% (active)
11,CC(C)C[C@H](NC(=O)Cn1ccc(Nc2ccccc2)cc1=O)B(O)O,65.9%
12,COc1ccc(C(=O)c2sc3nc(-c4cccs4)ccc3c2N)cc1OC,59%
13,COC(=O)c1ccc(Cn2ccc(=O)[nH]c2=O)cc1,112%
14,Cc1ncc([N+](=O)[O-])n1CCOc1ccc(C(=O)/C=C/c2ccc(C(F)(F)F)cc2)cc1,51.7%
15,CN(C)Cc1cccs1,95.9%
16,CCN(CC)CC(O)CNc1ccnc2cc(Cl)c(Cl)cc12 (stereo not given),75.4%
17,C=CCOc1ccc2c(c1)CC=C1[C@@H]2CC[C@]2(C)C(=O)/C(=N/O)C[C@@H]12,89.5%
18,COc1cc(C(c2c[nH]c3ccccc23)N2CCCC2)ccc1OCc1ccccc1 (stereo not given),86%
19,O=C(O)CNS(=O)(=O)c1ccc(OCCOc2ccc(S(=O)(=O)NCC(=O)O)cc2)cc1,99.9%
20,COc1cc(CSc2nc3ccc(C)cc3c(=O)n2-c2ccccc2)cc(OC)c1OC,38.5%

row,Compound,growth
1,Cc1ccc(/C=C2\CN(Cc3cn(CCNc4ccnc5cc(Cl)ccc45)nn3)C/C(=C\c3ccc(C)cc3)C2=O)cc1,-73.7% (active)
2,CCOc1nc(-c2ccccc2)cc2c(O)c(C(=O)N/N=C/c3ccc(OC)cc3)[nH]c(=O)c12,100%
3,Cn1c(=O)c2[nH]c(C(O)c3ccc(Cl)cc3)nc2n(C)c1=O (stereo not given),99.5%
4,FC(F)(F)c1ccc(-c2cnc(Br)nc2NC2CCCCCC2)cc1,12.1%
5,COc1cc(/C=C/C(=O)c2cc(-c3ccccc3)ccc2O)cc(OC)c1OC,75.7%
6,Cn1c(N)c(N=Cc2ccccc2)c(=O)n(C)c1=O,110%
7,CC(C)C[C@H](NC(=O)Cn1ccc2ccccc2c1=O)B(O)O,87.6%
8,COc1ccc(-c2oncc2-c2cc(OC)c3c(c2)OCO3)cc1,28%
9,c1ccc(CNc2nc(Nc3ccc(-c4nc5ccccc5[nH]4)cc3)c3cn[nH]c3n2)cc1,-19.8% (active)
10,CCCc1c(CC)c(=N)c2ccccc2n1C,43.2%
11,CCCCCC(CCC)COC(=O)c1ccc(OC)cc1 (stereo not given),96%
12,CN(C)c1ccc2cc(-c3cc4c(oc3=O)-c3ccccc3OC4O)c(=O)oc2c1 (stereo not given),30%
13,COc1ccc2nc(-c3ccccc3)cc(C(C)=O)c2c1,99.1%
14,COc1ccc(C2C=C(c3ccc(OC)c(OC)c3)N=C3SC=CN32)c(Br)c1 (stereo not given),43.7%
15,COc1ccc(-c2cc(/C=C/C(=O)c3ccc(N)cc3)[nH]n2)cc1OC,28.5%
16,Nc1ncncc1-c1ccc(F)cc1,103%
17,CCCCn1c(=O)[nH]c2c(c1=O)C(c1ccc(Cl)cc1)c1c([nH]c(=O)n(CCCC)c1=O)N2,94%
18,Nc1nsc(C(=O)c2ccc(O)cc2)n1,93.5%
19,O=C(O)c1ccc(CNc2ccc(C(=O)CCl)cc2)cc1,93.8%
20,C=CCOc1ccc2c(c1)CC[C@@H]1[C@@H]2CC[C@]2(C)C(=O)/C(=N/O)C[C@@H]12,68.8%

# Source: PubChem BioAssay (NCI)
